Measured values: PubChem BioAssay
Entries with a potency or affinity are not part of this list. Inconclusive results are not listed. Calls of active or inactive are those of the source. Unless noted, no rule for the calls is given here.

Experiments:
[1] = RMG-1 ovarian cancer cell viability loss – cherry-pick, dose response (AID 687029;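 active = signal drop whose fitted half-maximal concentration is at most twice the top valid dose, in every test run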;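 also: cells exposed to compound for 96 hours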)
[2] = IOSE-T80 viability loss, PAX8-independent line – cell-based, cherry-pick, selectivity assay for PAX8 inhibitor project, dose response (AID 687032;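 active = fitted half-maximal concentration for viability loss no higher than twice the top valid dose, in every repeat run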;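 also: cells exposed to compound for 96 h before reading; 0% = neutral control wells and -100% = 2 µM mitoxantrone kill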)
[3] = general cell-killing toxicity readout – plate reader, dry powder samples, cytotoxicity control for PAX8 inhibitor project, dose response (AID 743021)
[4] = IGROV1 cell killing – plate reader, dry powder samples, PAX8 inhibitor project, dose response (AID 743043);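 also: more negative means fewer viable cells or more cytotoxicity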
[5] = toxicity toward immortalized ovarian surface epithelium – cell-based, plate reader, dry powder samples, cytotoxicity control for PAX8 inhibitor project, dose response (AID 743045);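 also: 0% = neutral control median and -100% = positive control median; more negative values mean more cell killing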
[6] = A2780 cell killing – plate reader, dry powder samples, cytotoxicity control, dose response (AID 743046);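 also: 0% = neutral control wells and -100% = cytotoxic reference compound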
[7] = OVCAR-3 cell viability loss – plate reader, dry powder samples, PAX8 inhibitor project, dose response (AID 743044); conditions: max activity: at 35 µM, active compounds read low unless noted
[8] = OVCAR8 cell viability loss – plate reader, dry powder samples, PAX8 project, dose response (AID 743197)

Measured: max activity

C[C@H]1CN([C@@H](C)CO)S(=O)(=O)c2ccc(C#CC3CCCC3)cc2O[C@@H]1CN(C)Cc1cccnc1
inactive: [1] | [2] | [3] | [4] | [5] | [6]

C[C@H]1CN([C@@H](C)CO)C(=O)c2c(c3ccccc3n2C)-c2ccccc2CO[C@@H]1CN(C)S(=O)(=O)c1cccc(F)c1
inactive: [1] | [2] | [3] | [4] | [7] -21.9% | [5] | [6]

CC(C)CC#Cc1ccc2c(c1)O[C@H](CN(C)Cc1ccc(F)cc1)[C@H](C)CN([C@H](C)CO)S2(=O)=O
inactive: [1] | [2] | [3] | [4] | [7] 38.6% [at 2.1 µM, active compounds read low] | [5] | [6]

C[C@@H]1CCCCO[C@H](CN(C)Cc2ccc3c(c2)OCO3)[C@@H](C)CN([C@@H](C)CO)C(=O)c2cc(NC(=O)Nc3ccc(C(F)(F)F)cc3)ccc2O1
inactive: [1] | [2] | [3] | [4] | [7] -12% | [5] | [6]

COc1ccc(NC(=O)N(C)C[C@H]2OCCCC[C@@H](C)Oc3ccc(NC(=O)Nc4ccc(C(F)(F)F)cc4)cc3C(=O)N([C@@H](C)CO)C[C@@H]2C)cc1
inactive: [1] | [2] | [3] | [4] | [5] | [6]

C[C@@H]1CCCCO[C@H](CN(C)Cc2ccc(Cl)c(Cl)c2)[C@@H](C)CN([C@@H](C)CO)C(=O)c2cc(NC(=O)Nc3ccc(C(F)(F)F)cc3)ccc2O1
inactive: [1] | [2] | [3] | [4] | [5] | [6]

C[C@H]1CN([C@@H](C)CO)C(=O)Cc2cc(NC(=O)Nc3ccc4c(c3)OCO4)ccc2O[C@@H]1CN(C)Cc1ccc(-c2ccccc2)cc1
inactive: [1] | [2] | [3] | [4] | [7] -22.8% [at 16 µM, active compounds read low] | [5] | [6] | [8]

Cc1noc(C)c1S(=O)(=O)Nc1ccc2c(c1)C(=O)N([C@@H](C)CO)C[C@H](C)[C@@H](CN(C)C(=O)Nc1ccc(C(F)(F)F)cc1)OCCCC[C@H](C)O2
inactive: [1] | [2] | [3] | [4] | [5] | [6]

COc1ccc(S(=O)(=O)Nc2ccc3c(c2)CC(=O)N([C@H](C)CO)C[C@H](C)[C@@H](CN(C)Cc2ccc(C(F)(F)F)cc2)O3)cc1
inactive: [1] | [2] | [3] | [4] | [7] -8.3% [at 8 µM, active compounds read low] | [5] | [6]

CCCN(C)C[C@H]1OCCCC[C@@H](C)Oc2ccc(NC(=O)Nc3ccc(C(F)(F)F)cc3)cc2C(=O)N([C@H](C)CO)C[C@H]1C
inactive: [1] | [2] | [3] | [4] | [7] 9.68% [at 1 µM, active compounds read low] | [5] | [6] | [8]

C[C@H]1CCCCO[C@@H](CN(C)Cc2ccc(Cl)c(Cl)c2)[C@@H](C)CN([C@@H](C)CO)C(=O)c2cc(NC(=O)Nc3ccc(C(F)(F)F)cc3)ccc2O1
inactive: [1] | [2] | [3] | [4] | [5]

C[C@@H]1CCCCO[C@H](CN(C)S(=O)(=O)c2ccc(Cl)cc2)[C@H](C)CN([C@@H](C)CO)C(=O)c2cc(N(C)C)ccc2O1
inactive: [1] | [2] | [3] | [4] | [7] 36.7% [at 16 µM, active compounds read low] | [5] | [6] | [8]

O=C(Nc1ccccc1)N1CCCCN2[C@H](C1)[C@@H](c1ccc(C#Cc3ccccc3)cc1)[C@@H]2CO
inactive: [1] | [2] | [3] | [4] | [5] | [6]

C[C@@H]1CN([C@H](C)CO)C(=O)c2cc(NC(=O)Nc3ccc(C(F)(F)F)cc3)ccc2O[C@@H](C)CCCCO[C@H]1CN(C)S(=O)(=O)c1ccc(F)cc1
inactive: [1] | [2] | [3] | [4] | [7] -20.5% [at 8 µM, active compounds read low] | [5] | [6] | [8]

C[C@@H]1CCCCO[C@H](CN(C)S(=O)(=O)c2ccc(Cl)cc2)[C@H](C)CN([C@@H](C)CO)C(=O)c2cc(NS(=O)(=O)c3ccc(F)cc3)ccc2O1
inactive: [1] | [2] | [3] | [4] | [7] -23.5% [at 8 µM, active compounds read low] | [5] | [6] | [8]

C[C@@H]1CN([C@@H](C)CO)C(=O)Cc2cc(NC(=O)NC3CCCCC3)ccc2O[C@H]1CN(C)Cc1ccc(-c2ccccc2)cc1
inactive: [1] | [2] | [3] | [4] | [5]

Cc1ccc(S(=O)(=O)Nc2ccc3c(c2)C(=O)N([C@@H](C)CO)C[C@H](C)[C@@H](CN(C)C(=O)Nc2cccc4ccccc24)OCCCC[C@@H](C)O3)cc1
inactive: [1] | [2] | [3] | [4] | [5] | [6] | [8]

C[C@@H]1CCCCO[C@@H](CN(C)C(=O)Nc2ccc(F)cc2)[C@H](C)CN([C@@H](C)CO)C(=O)c2cc(NC(=O)Nc3ccc(C(F)(F)F)cc3)ccc2O1
inactive: [1] | [2] | [3] | [4] | [7] -4.11% | [5] | [6] | [8]

C[C@@H]1CCCCO[C@H](CN(C)C(=O)Nc2ccc(C(F)(F)F)cc2)[C@@H](C)CN([C@@H](C)CO)C(=O)c2cc(NS(=O)(=O)c3ccc(F)cc3)ccc2O1
inactive: [1] | [2] | [3] | [4] | [7] 19.5% [at 4.2 µM, active compounds read low] | [5] | [6]

O=C(Nc1ccc(C(F)(F)F)cc1)Nc1ccc2c(c1)[C@H]1C[C@@H](CC(=O)N3CCc4ccccc4C3)O[C@H](CO)[C@H]1O2
inactive: [1] | [2] | [3] | [4] | [5] | [6]

C[C@@H]1CCCCO[C@@H](CN(C)Cc2ccc(Cl)c(Cl)c2)[C@H](C)CN([C@@H](C)CO)C(=O)c2cc(NC(=O)Nc3ccc(C(F)(F)F)cc3)ccc2O1
inactive: [1] | [2] | [3] | [4] | [5] | [6] | [8]

O=C(C[C@H]1C[C@@H]2c3cc(NS(=O)(=O)c4ccc(F)cc4)ccc3O[C@@H]2[C@@H](CO)O1)NCc1ccc(Oc2ccccc2)cc1
inactive: [1] | [2] | [3] | [4] | [7] 26.4% | [5] | [6] | [8]

C[C@@H]1CCCCO[C@@H](CN(C)C(=O)Nc2ccc(C(F)(F)F)cc2)[C@H](C)CN([C@@H](C)CO)C(=O)c2cc(NC(=O)Nc3ccc(C(F)(F)F)cc3)ccc2O1
inactive: [1] | [2] | [3] | [4] | [7] -30.2% | [5] | [6] | [8]

C[C@@H]1CCCCO[C@H](CN(C)Cc2ccc(C(F)(F)F)cc2)[C@H](C)CN([C@H](C)CO)C(=O)c2cc(NS(=O)(=O)c3ccc(Cl)cc3)ccc2O1
inactive: [1] | [2] | [3] | [5]

N#Cc1ccc(-c2ccc(C3[C@@H]4CN(C(=O)c5ccc6c(c5)OCO6)C[C@H]3N4)cc2)cc1 (some centres undefined)
inactive: [1] | [2] | [3] | [4] | [5] | [6] | [8]

C[C@@H]1CN([C@H](C)CO)C(=O)c2cc(NS(=O)(=O)c3ccc(Cl)cc3)ccc2O[C@@H](C)CCCCO[C@@H]1CN(C)CC1CCCCC1
inactive: [1] | [2] | [3] | [5] | [6]

Cc1ccc(S(=O)(=O)Nc2ccc3c(c2)C(=O)N([C@H](C)CO)C[C@@H](C)[C@@H](CN(C)CC2CCCCC2)OCCCC[C@@H](C)O3)cc1
inactive: [1] | [2] | [3] | [5]

C[C@@H]1CCCCO[C@@H](CN(C)Cc2ccc(C(F)(F)F)cc2)[C@@H](C)CN([C@@H](C)CO)C(=O)c2cc(NS(=O)(=O)c3ccc(Cl)cc3)ccc2O1
inactive: [1] | [2] | [3] | [5] | [6]

NC(=NCCCCCCN=C(N)/N=C(\N)Nc1ccc(Cl)cc1)/N=C(\N)Nc1ccc(Cl)cc1
inactive: [1] | [2] | [3] | [5]

C[C@@H]1CCCCO[C@@H](CN(C)S(=O)(=O)c2ccc(Cl)cc2)[C@H](C)CN([C@H](C)CO)C(=O)c2cc(NS(=O)(=O)c3ccc(Cl)cc3)ccc2O1
inactive: [1] | [2] | [3] | [5]

C[C@@H]1CCCCO[C@@H](CN(C)C(=O)Nc2ccc(C(F)(F)F)cc2)[C@H](C)CN([C@H](C)CO)C(=O)c2cc(NS(=O)(=O)c3cccs3)ccc2O1
inactive: [1] | [2] | [3] | [5]

C[C@@H]1CN([C@H](C)CO)C(=O)c2cc(NS(=O)(=O)c3ccc(F)cc3)ccc2O[C@@H](C)CCCCO[C@H]1CN(C)Cc1ccc(C(F)(F)F)cc1
inactive: [1] | [2] | [3] | [5] | [6]

Cc1ccc(S(=O)(=O)N(C)C[C@H]2OCCCC[C@H](C)Oc3ccc(NS(=O)(=O)c4ccc(Cl)cc4)cc3C(=O)N([C@H](C)CO)C[C@@H]2C)cc1
inactive: [1] | [2] | [3] | [5] | [6]

COc1ccc(S(=O)(=O)Nc2ccc3c(c2)C(=O)N([C@@H](C)CO)C[C@H](C)[C@@H](CN(C)C(=O)Nc2ccc(C(F)(F)F)cc2)OCCCC[C@@H](C)O3)cc1
inactive: [1] | [2] | [3] | [5]

C[C@@H]1CCCCO[C@H](CN(C)C(=O)Nc2ccc(C(F)(F)F)cc2)[C@@H](C)CN([C@@H](C)CO)C(=O)c2cc(NS(=O)(=O)c3ccc(Cl)cc3)ccc2O1
inactive: [1] | [2] | [3] | [5]

C[C@@H]1CN([C@@H](C)CO)C(=O)Cc2cc(N(C)C)ccc2O[C@H]1CN(C)Cc1ccc(C(=O)Nc2ccccc2N)cc1
inactive: [1] | [2] | [3] | [5] | [6]
